# Assay results as given in publication PMC5540273 (PLoS ONE, 2017).
# “And” between values parts separate entries of the source, which are not always exact repeats. Equal entries are not always repeated. Where two headings read alike, the source gives them in different places.
# Tests used:
# GRK4 = conditions: concentration: 1 μM, replicates: in singlicate, n = 1
# GRK7 = conditions: concentration: 1 μM, replicates: in singlicate, n = 1
# GSK3A = conditions: concentration: 1 μM, replicates: in singlicate; n = 1
# GSK3B = conditions: n = 1
# HASPIN = system: T1, HASPIN; conditions: concentration: 1 μM, replicates: in singlicate, n = 1
# T1 construct: gene GSG2
# HCK = conditions: concentration: 1 μM, replicates: in singlicate; n = 1
# HIPK1 = conditions: concentration: 1 μM, replicates: in singlicate, n = 1
# HIPK2 = conditions: concentration: 1 μM, replicates: in singlicate, n = 1
# HIPK3 = conditions: concentration: 1 μM, replicates: in singlicate, n = 1
# HIPK4 = conditions: concentration: 1 μM, replicates: in singlicate, n = 1
# [1] = concentration: 1 μM, replicates: in singlicate
# 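Also: KINOMEscan kinase panel screen.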
Compound,%Inh (GRK4) [%],%Inh (GRK7) [%],%Inh (GSK3A) [%],%Inh (GSK3B; [1]) [%],%Inh (HASPIN) [%],%Inh (HCK) [%],%Inh (HIPK1) [%],%Inh (HIPK2) [%],%Inh (HIPK3) [%],%Inh (HIPK4) [%],%Inh (GSK3B; 1 µM) [%],%Inh (GRK4; 1 µM),%Inh (GRK7; 1 µM),"%Inh (GSK3B; concentration: 1 μM, replicates: in singlicate, 1 µM)",%Inh (HASPIN; 1 µM),%Inh (HIPK1; 1 µM),%Inh (HIPK2; 1 µM),%Inh (HIPK3; 1 µM),%Inh (HIPK4; 1 µM)
NS(=O)(=O)c1cccc(-c2ccc3ncc(N4CCOCC4)nc3c2)c1 [GSK1535721],0,0,19,0,36,0,10,0,1,0,–,–,–,–,–,–,–,–,–
O=C1NC(=O)C(N2CCc3ccccc32)=C1c1cccc(Cl)c1 [SB-408010],29,5,2,–,0,25,27,13,7,0,27,–,–,–,–,–,–,–,–
COc1ccc(Nc2ncc(C#N)c(Nc3ccccc3C(N)=O)n2)cc1N1CCN(C)CC1.Cl [GSK1558669],96,46,99.8,99.8,88,98.8,100,98.8,99.8,89,–,–,–,–,–,–,–,–,–
CCc1nc(-c2cccc(C)c2)c(-c2ccnc(NCc3ccccc3)c2)s1,9,0,12,0,41,5,21,0,0,7,–,–,–,–,–,–,–,–,–
N#Cc1c(N2CCOCC2)sc(-c2ccn[nH]2)c1-c1ccc(Cl)cc1,0,26,0,0,6,28,26,16,28,0,–,–,–,–,–,–,–,–,–
CNc1ncnc2[nH]ncc12 [SKF-18355],4,0,0,25,44,16,42,0,12,0,–,–,–,–,–,–,–,–,–
O=C(NOCC1CC1)c1ccc(F)c(F)c1Nc1ccc(I)cc1Cl,0,0,0,0,30,0,0,0,0,0,–,–,–,–,–,–,–,–,–
Cc1nnc(-c2ccc3occ(-c4ccc(C(C)O)cc4)c3c2)o1 (centres unmarked),1,11,73,19,29,6,67,56,41,33,–,–,–,–,–,–,–,–,–
NS(=O)(=O)c1cccc(-c2ccc3nccc(-c4cccc(S(N)(=O)=O)c4)c3c2)c1 [GW867253],26,0,0,52,64,20,37,29,27,0,–,–,–,–,–,–,–,–,–
Fc1ccc(-c2ncn(CCCN3CCOCC3)c2-c2cccnc2)cc1 [SB-211743],14,0,24,20,41,34,38,0,18,4,–,–,–,–,–,–,–,–,–
NS(=O)(=O)CCc1cccc(Nc2nccc(-c3c(-c4cccc(NC(=O)c5c(F)cccc5F)c4)nn4ccccc34)n2)c1 [GSK336735],43,12,20,6,0,98.9,0,0,8,25,–,–,–,–,–,–,–,–,–
Cc1c(Cn2c(C)nn3c(=O)cc(N4CCOC(C)C4)nc23)cccc1C(F)(F)F (centres unmarked) [GSK2344444],0,0,0,10,0,0,0,0,7,0,–,–,–,–,–,–,–,–,–
NCCNS(=O)(=O)c1ccc(-c2ccnc3[nH]ccc23)cc1 [GSK977617],–,–,0,–,–,0,–,–,–,–,–,69% and 37%,92.1% and 90.1%,0% and 10%,95.3% and 86%,95.6% and 94.2%,96% and 89%,97.4% and 95.9%,77% and 64%
CC(C)(C)n1cnc2c(N)ncnc21 [SKF-97359],5,0,0,0,65,0,13,16,0,0,–,–,–,–,–,–,–,–,–
[2H]C([2H])(c1cccc(C(F)(F)F)c1C)n1ccn2c(=O)nc(N3CCOCC3)cc12 [GSK2336394],0,0,9,0,0,0,0,0,9,0,–,–,–,–,–,–,–,–,–
CC(=O)Nc1ccc(COc2ccc(Nc3ccnc4cc(-c5ccccn5)ccc34)cc2)cc1.Cl [GW440148],0,0,34,12,13,52,0,0,12,7,–,–,–,–,–,–,–,–,–
Cc1cccc(-c2nc(Nc3ccc4ncsc4c3)c3ccccc3n2)n1 [GW867588],0,7,3,5,16,24,0,11,0,6,–,–,–,–,–,–,–,–,–
